This passage reports growth results from PubChem BioAssay (NCI).

Molecules are shown by their SMILES. About 83,000 compounds went through this panel and 20% of them were active in at least one assay; those are over-represented in the sample as a whole.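 Plates (96-well) were seeded with cells, treated with compound at one concentration, and incubated for 48 hours before percent growth was determined.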 Calls of active or inactive are those of the source. The calls were made as follows: active = growth percent below 10; inactive = the rest.

The subject of this experiment is HCT-15 colon. Nature of the experiment: NCI-60 one-dose screen, 48 h (100 = growth as untreated, 0 = no growth, -100 = all killed). Conditions: 10 µM unless noted.
`CCN(CC)CCCCCCNc1cc(OC)cc2cccnc12`: the growth was -4.8% (active). On to `COc1ccccc1Nc1cc(O)c2c(=O)cc(-c3ccccc3)oc2c1`, for which the growth was 29.3% (inactive).

For the molecule `COc1ccc(C(O)c2cc3c(N)c(C(=O)Nc4ccc(Cl)cc4)sc3nc2C)cc1` (stereo not given), the growth is 12.3% (inactive). The figure for `COc1cc(NCC(O)CN(CC(C)C)CC(C)C)c2nc(C)ccc2c1` (stereo not given) is 84.8% (inactive); for `CCCCCCCCCCN=C(N)N=C(N)N` it is 71.1% (inactive); for `COc1ccc(C(O)c2cc3c(N)c(C(=O)Nc4cccc(Br)c4C)sc3nc2C)cc1` (stereo not given) it is 18.6% (inactive).

As for `CCCCCCCCCCCCCCCCCCOc1ccccc1N`, the growth is 85.6% (inactive).

As to `CC(=O)O[C@H]1CC[C@@]2(C)[C@@H](CC[C@@H]3[C@@H]2CC[C@@]2(C)[C@H]3CC[C@]2(O)C(C)=O)C1`, the growth is 102% (inactive). The figure for `CCC1(CC)NC(=O)c2c(c3ccc(Cl)c(Cl)c3n2C)C1C#N` (stereo not given) is 100% (inactive). Turning to `COc1ccc(C2CC(c3cccc(Nc4ccncc4)c3)=NN2c2cc(Cl)cc(Cl)c2)cc1` (stereo not given), the growth is -67.5% (active). The value for `CC(=O)Nc1ccc(S(=O)(=O)NC2CCCCC2)cc1` was 95.9% (inactive); that for `Clc1ccc(N2N=C(c3cccc(Nc4ccncc4)c3)CC2c2ccccc2)cc1` (stereo not given) was 103% (inactive); that for `CN1C2CCC1CN(c1cnc(C(=O)Nc3cc(F)cc4cccnc34)cn1)C2` was 24.2% (inactive).

Take `C=Cc1cc[n+](CCCCCCCCCCCC)cc1`: the growth was 110% (inactive). Regarding `CCCCCCCCCCCCCCCC(=O)OC[C@@]1(O)C[C@@]23CC[C@@H]4C(C)(C)[C@H](O)CC[C@@]4(C)[C@@H]2CC[C@H]1C3`, the growth is 107% (inactive).
